Holding throughout (test): DAPPL (digital affinity profiling via proximity ligation, sequencing); 10 mM Tris-HCl pH 7.5, 50 mM NaCl, 1 mM DTT, 4% glycerol, room temperature, 30 min; GST-TFs on glutathione beads, 16-mer random dsDNA library, 0.1% formaldehyde crosslink after washing; high values mean tight binding
In one assay the target is T1, FEV (Homo sapiens, UniProt Q99581 1-238).
T1 sequence: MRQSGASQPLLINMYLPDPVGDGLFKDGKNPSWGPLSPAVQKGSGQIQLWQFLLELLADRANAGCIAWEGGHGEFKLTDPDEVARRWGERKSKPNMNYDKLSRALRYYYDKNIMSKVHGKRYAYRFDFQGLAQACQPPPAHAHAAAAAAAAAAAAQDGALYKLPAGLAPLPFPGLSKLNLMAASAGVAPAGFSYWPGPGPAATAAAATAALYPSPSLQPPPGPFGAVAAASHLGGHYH
The settings on record: protein: recombinant; tags: N-terminal GST; dsDNA, one strand shown. Put shortly:
(§1)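 Binding signal is each hexamer's read frequency for a factor divided by its frequency in the tag-only sample. The factors were GST-fused human transcription factors from yeast, captured on glutathione beads, DNA-barcoded and pooled with that sample. Pools were incubated with 200 nmole of a random double-stranded 16-mer DNA library in Tris/NaCl/DTT/glycerol buffer at room temperature for 30 min, then washed, crosslinked with 0.1% formaldehyde, proximity-ligated with BsaI/T4 ligase (1 h, 37 °C), PCR-amplified and sequenced on an Illumina NextSeq500.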

Another assay deals with ETV5 (Homo sapiens, UniProt P41161 1-510). The settings on record: protein: recombinant; tags: N-terminal GST; dsDNA, one strand shown. The essentials:
as §1

The target of a further assay is HSF1 (Homo sapiens, UniProt Q00613 1-529). The settings on record: protein: recombinant; tags: N-terminal GST; chain copies: 3; dsDNA, one strand shown. Put shortly:
as §1

In another assay the target is T2, SPIC (Homo sapiens, UniProt Q8N5J4 1-248).
T2 sequence: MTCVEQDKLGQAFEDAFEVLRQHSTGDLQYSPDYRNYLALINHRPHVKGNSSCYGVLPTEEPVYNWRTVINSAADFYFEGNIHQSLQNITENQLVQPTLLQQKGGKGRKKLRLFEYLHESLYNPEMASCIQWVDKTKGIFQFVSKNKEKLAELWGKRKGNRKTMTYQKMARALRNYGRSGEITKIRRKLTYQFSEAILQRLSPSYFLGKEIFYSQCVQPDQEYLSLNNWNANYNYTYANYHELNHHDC
To be noted: protein: recombinant; tags: N-terminal GST; dsDNA, one strand shown. The essentials: as §1

Another assay deals with ELF4 (Homo sapiens, UniProt Q99607 1-663). The settings on record: protein: recombinant; tags: N-terminal GST; dsDNA, one strand shown. The essentials: as §1
The target of a further assay is T3, ELK4 (Homo sapiens, UniProt P28324-2 1-405).
T3 sequence: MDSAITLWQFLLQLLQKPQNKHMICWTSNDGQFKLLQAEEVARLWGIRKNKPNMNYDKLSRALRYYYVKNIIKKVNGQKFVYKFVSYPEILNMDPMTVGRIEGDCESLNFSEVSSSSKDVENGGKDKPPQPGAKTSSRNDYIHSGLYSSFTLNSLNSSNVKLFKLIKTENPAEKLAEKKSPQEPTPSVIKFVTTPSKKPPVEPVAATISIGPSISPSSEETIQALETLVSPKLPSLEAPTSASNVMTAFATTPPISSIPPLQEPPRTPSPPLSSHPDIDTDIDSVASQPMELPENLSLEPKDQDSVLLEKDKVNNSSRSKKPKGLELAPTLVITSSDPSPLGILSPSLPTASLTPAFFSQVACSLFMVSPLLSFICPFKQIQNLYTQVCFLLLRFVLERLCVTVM
To be noted: protein: recombinant; tags: N-terminal GST; dsDNA, one strand shown. Put shortly: as §1

For another assay, the target named is T4, ETV2 (Homo sapiens, UniProt O00321 1-342).
T4 sequence: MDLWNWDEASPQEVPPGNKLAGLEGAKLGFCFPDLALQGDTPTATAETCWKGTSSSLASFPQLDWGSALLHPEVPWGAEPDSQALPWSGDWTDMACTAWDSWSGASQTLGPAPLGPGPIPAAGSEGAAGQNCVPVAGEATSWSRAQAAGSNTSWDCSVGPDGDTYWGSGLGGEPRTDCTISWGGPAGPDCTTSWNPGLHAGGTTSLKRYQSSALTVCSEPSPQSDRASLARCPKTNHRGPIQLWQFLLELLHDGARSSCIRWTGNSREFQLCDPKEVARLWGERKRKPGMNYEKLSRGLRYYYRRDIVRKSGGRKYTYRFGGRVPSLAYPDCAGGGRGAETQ
The settings on record: protein: recombinant; tags: N-terminal GST; dsDNA, one strand shown. The essentials: as §1

A further assay addresses T5, ELF3 (Homo sapiens, UniProt P78545 1-371).
T5 sequence: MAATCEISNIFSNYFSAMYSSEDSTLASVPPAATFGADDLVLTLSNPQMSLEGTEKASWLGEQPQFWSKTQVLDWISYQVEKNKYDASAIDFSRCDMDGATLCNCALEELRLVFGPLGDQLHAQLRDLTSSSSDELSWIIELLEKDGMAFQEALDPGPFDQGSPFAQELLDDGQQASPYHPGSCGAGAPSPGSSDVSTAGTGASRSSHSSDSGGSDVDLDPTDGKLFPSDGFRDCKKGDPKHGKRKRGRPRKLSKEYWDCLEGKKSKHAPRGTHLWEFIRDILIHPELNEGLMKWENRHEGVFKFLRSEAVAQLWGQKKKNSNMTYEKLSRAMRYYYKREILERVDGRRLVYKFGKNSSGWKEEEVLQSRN
The settings on record: protein: recombinant; tags: N-terminal GST; dsDNA, one strand shown. The essentials:
as §1

The target of the next assay is CRX (Homo sapiens, UniProt O43186 1-299). The settings on record: protein: recombinant; tags: N-terminal GST; dsDNA, one strand shown. The essentials:
as §1

In another assay the target is ETV1 (Homo sapiens, UniProt P50549 1-477). The settings on record: protein: recombinant; tags: N-terminal GST; dsDNA, one strand shown. Put shortly:
as §1

The target of another assay is T6, ERF (Homo sapiens, UniProt P50548 1-548).
T6 sequence: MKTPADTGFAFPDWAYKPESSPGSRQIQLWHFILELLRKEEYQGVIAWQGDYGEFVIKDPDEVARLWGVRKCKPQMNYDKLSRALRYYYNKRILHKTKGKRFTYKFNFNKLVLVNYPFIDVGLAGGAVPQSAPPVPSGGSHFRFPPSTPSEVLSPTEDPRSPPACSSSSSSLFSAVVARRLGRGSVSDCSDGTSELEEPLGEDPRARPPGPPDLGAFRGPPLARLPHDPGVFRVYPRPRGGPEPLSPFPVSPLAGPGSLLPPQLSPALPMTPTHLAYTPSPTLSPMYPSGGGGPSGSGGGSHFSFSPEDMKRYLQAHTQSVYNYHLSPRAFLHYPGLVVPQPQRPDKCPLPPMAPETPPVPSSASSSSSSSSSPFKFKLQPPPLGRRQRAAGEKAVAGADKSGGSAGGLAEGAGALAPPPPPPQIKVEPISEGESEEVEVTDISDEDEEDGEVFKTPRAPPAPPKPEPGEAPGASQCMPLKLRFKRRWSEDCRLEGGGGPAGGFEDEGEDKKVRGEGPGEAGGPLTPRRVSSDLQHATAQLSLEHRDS
The settings on record: protein: recombinant; tags: N-terminal GST; dsDNA, one strand shown. The essentials: as §1

Another assay has as its target T7, ETV3L (Homo sapiens, UniProt Q6ZN32 1-361).
T7 sequence: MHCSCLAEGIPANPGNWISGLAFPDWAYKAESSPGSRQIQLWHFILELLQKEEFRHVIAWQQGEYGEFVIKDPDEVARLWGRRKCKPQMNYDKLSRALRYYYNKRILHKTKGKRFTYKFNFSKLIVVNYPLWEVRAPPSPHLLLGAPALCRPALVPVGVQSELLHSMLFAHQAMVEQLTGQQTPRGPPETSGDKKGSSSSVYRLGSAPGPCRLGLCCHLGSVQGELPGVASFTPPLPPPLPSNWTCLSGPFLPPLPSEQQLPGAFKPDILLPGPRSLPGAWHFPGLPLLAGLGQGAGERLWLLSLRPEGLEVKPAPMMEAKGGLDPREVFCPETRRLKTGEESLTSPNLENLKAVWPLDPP
To be noted: protein: recombinant; tags: N-terminal GST; dsDNA, one strand shown. Put shortly:
as §1

A further assay concerns the target T8, ETS2 (Homo sapiens, UniProt P15036 1-469).
T8 sequence: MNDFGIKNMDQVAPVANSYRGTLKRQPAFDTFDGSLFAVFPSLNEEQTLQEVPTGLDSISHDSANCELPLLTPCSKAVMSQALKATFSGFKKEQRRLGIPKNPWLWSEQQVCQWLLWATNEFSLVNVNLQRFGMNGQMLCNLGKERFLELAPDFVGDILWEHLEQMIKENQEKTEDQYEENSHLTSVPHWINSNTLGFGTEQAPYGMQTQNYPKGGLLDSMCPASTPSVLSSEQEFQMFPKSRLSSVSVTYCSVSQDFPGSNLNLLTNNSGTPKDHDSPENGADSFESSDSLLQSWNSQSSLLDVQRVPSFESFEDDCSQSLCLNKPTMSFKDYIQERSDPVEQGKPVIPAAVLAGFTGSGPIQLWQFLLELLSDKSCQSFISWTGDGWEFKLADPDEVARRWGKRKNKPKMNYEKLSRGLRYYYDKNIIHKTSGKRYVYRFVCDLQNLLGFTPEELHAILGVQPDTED
To be noted: protein: recombinant; tags: N-terminal GST; dsDNA, one strand shown. The essentials:
as §1

Another assay addresses T9, SPDEF (Homo sapiens, UniProt O95238 1-335).
T9 sequence: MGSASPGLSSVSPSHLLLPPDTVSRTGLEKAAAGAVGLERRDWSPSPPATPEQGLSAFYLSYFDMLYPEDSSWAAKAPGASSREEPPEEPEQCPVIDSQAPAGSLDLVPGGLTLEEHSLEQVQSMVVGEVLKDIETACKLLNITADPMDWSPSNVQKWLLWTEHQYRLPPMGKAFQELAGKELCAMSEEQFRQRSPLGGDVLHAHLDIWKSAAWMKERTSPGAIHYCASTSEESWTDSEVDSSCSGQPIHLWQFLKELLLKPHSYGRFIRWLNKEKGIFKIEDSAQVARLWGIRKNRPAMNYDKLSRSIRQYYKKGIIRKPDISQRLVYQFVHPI
To be noted: protein: recombinant; tags: N-terminal GST; dsDNA, one strand shown. Put shortly: as §1

For another assay, the target named is T10, ETV7 (Homo sapiens, UniProt Q9Y603 1-341).
T10 sequence: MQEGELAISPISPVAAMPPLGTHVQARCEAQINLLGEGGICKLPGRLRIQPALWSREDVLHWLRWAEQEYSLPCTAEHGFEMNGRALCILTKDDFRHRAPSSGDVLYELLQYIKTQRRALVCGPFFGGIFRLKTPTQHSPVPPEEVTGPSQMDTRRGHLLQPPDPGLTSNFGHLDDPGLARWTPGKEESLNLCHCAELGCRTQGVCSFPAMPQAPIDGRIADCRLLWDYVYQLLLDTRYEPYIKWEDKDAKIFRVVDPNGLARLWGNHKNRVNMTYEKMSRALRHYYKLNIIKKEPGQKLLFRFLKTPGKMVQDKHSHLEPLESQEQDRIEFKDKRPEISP
To be noted: protein: recombinant; tags: N-terminal GST; dsDNA, one strand shown. The essentials:
as §1

The target in the next assay is T11, ELF5 (Homo sapiens, UniProt Q9UKW6-2 1-255).
T11 sequence: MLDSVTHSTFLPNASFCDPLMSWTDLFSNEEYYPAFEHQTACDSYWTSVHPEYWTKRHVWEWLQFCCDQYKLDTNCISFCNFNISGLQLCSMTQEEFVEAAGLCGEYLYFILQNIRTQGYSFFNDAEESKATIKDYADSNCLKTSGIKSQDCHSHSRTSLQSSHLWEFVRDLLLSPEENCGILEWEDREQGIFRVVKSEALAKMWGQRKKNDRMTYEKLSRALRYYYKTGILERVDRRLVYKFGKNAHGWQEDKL
To be noted: protein: recombinant; tags: N-terminal GST; dsDNA, one strand shown. The essentials:
as §1

The next assay addresses T12, ETV3 (Homo sapiens, UniProt P41162-2 1-143).
T12 sequence: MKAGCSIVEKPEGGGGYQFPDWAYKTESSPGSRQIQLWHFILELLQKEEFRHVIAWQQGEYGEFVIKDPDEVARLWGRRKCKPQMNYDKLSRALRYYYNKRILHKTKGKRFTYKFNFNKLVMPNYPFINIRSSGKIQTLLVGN
The settings on record: protein: recombinant; tags: N-terminal GST; dsDNA, one strand shown. The essentials:
as §1

The target of another assay is ETV6 (Homo sapiens, UniProt P41212 1-452). To be noted: protein: recombinant; tags: N-terminal GST; dsDNA, one strand shown. Put shortly: as §1
Chain of ETV6 (P41212 whole entry): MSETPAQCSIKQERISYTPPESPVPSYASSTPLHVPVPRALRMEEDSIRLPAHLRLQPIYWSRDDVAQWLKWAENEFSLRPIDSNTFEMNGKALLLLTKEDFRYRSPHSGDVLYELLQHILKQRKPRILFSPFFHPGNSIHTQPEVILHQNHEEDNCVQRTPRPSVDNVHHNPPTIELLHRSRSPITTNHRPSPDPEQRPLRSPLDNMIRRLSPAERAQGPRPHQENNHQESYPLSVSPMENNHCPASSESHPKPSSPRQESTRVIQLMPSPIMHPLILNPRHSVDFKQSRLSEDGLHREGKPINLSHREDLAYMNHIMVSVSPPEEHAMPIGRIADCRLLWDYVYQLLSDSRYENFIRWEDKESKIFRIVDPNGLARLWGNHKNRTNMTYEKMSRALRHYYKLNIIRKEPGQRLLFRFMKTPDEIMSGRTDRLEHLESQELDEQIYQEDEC

Chain of ELF4 (Q99607 whole entry): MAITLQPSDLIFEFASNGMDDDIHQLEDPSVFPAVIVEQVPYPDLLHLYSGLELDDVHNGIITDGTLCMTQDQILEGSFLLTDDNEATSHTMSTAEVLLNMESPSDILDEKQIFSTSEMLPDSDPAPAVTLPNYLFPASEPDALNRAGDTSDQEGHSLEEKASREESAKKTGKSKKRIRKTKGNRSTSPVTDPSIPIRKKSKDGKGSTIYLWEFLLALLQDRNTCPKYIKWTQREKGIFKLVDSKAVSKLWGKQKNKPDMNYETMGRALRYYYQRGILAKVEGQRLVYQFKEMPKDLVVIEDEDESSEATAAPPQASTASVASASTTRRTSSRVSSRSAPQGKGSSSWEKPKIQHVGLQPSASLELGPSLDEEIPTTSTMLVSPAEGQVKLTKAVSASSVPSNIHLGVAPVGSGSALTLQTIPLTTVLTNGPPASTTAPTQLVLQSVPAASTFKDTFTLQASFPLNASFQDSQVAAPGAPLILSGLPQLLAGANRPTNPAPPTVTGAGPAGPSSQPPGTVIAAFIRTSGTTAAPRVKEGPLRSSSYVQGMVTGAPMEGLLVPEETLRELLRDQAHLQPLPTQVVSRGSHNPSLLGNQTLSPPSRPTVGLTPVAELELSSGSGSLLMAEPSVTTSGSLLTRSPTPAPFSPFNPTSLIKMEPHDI
Chain of ETV5 (P41161 whole entry): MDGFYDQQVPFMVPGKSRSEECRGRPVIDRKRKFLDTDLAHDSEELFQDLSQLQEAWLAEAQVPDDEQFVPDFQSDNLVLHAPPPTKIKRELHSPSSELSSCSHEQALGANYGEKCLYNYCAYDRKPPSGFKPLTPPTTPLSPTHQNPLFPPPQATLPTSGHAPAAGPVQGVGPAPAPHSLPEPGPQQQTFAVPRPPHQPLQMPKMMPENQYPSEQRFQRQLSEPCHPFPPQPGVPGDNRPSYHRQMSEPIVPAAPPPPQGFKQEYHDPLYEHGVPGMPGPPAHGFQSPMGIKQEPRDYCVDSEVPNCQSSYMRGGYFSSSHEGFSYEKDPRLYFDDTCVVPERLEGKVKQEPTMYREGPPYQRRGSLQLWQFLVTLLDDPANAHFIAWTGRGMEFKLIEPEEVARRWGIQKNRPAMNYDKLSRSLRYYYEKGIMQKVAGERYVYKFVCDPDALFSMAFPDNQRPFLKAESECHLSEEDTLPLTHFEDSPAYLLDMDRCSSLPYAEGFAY
Chain of HSF1 (Q00613 whole entry): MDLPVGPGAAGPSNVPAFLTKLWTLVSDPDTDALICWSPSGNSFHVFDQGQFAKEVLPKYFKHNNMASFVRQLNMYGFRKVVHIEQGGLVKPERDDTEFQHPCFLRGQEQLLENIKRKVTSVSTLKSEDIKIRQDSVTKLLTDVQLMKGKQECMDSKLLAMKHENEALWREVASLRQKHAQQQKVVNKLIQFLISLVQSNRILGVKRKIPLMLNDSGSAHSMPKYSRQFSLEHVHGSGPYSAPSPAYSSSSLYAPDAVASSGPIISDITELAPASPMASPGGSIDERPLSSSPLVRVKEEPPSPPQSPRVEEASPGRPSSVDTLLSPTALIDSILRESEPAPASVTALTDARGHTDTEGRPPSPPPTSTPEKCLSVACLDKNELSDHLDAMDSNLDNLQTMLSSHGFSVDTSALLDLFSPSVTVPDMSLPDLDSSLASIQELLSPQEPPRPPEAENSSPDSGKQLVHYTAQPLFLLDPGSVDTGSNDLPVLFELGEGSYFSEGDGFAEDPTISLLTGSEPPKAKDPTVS
Chain of CRX (O43186 whole entry): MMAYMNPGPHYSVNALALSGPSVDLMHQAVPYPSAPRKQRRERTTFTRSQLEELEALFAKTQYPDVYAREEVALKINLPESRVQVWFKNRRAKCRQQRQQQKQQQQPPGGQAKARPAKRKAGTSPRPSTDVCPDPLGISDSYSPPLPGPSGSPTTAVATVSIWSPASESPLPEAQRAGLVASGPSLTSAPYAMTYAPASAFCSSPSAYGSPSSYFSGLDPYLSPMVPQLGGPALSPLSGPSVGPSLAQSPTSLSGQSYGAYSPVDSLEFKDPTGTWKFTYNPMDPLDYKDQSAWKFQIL
Chain of ETV1 (P50549 whole entry): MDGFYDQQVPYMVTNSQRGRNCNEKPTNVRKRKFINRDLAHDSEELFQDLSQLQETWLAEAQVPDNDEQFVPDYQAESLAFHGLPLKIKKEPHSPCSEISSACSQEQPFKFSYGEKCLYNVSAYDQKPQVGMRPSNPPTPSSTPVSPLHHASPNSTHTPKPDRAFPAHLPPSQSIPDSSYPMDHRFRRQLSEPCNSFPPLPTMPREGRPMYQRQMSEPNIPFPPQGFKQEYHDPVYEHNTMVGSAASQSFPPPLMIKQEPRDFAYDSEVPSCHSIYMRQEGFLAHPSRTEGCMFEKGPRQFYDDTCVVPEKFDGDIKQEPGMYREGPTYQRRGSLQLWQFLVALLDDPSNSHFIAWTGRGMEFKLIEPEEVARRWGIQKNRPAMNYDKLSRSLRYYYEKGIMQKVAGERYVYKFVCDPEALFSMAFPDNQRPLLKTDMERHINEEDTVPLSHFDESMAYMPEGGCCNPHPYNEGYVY

For the sequence CGCGCT, the binding signal in the assay with FEV was 1.11 fold enrichment (6-mer frequency, TF over GST control); with ETV5, 1.17 fold enrichment (6-mer frequency, TF over GST control); with HSF1, 1.11 fold enrichment (6-mer frequency, TF over GST control); with SPIC, 1.31 fold enrichment (6-mer frequency, TF over GST control); with ELF4, 1.2 fold enrichment (6-mer frequency, TF over GST control); with ELK4, 1.21 fold enrichment (6-mer frequency, TF over GST control). In addition, the binding signal with ETV2 was 1.11 fold enrichment (6-mer frequency, TF over GST control); with ELF3, 1.05 fold enrichment (6-mer frequency, TF over GST control); in the assay with CRX, 1.06 fold enrichment (6-mer frequency, TF over GST control); with ETV1, 1.15 fold enrichment (6-mer frequency, TF over GST control); with ERF, 1.44 fold enrichment (6-mer frequency, TF over GST control); with ETV3L, 1.18 fold enrichment (6-mer frequency, TF over GST control). Also, the binding signal in the assay with ETS2 was 1.25 fold enrichment (6-mer frequency, TF over GST control); with SPDEF, 1.14 fold enrichment (6-mer frequency, TF over GST control); with ETV7, 1.14 fold enrichment (6-mer frequency, TF over GST control); with ELF5, 1.11 fold enrichment (6-mer frequency, TF over GST control); with ETV3, 1.17 fold enrichment (6-mer frequency, TF over GST control); with ETV6, 1.15 fold enrichment (6-mer frequency, TF over GST control).

Source of the values: article PMC7862700, “An all-to-all approach to the identification of sequence-specific readers for epigenetic DNA modifications on cytosine”.
